Measured values: PubChem BioAssay AID743286 (National Center for Advancing Translational Sciences (NCATS), 2014)
Out of some 1,100 compounds screened, about 340 (31%) were called active. Not shown: some 40% with an inconclusive outcome. A selection follows. Values without a mark were called inactive. The call rests on the fitted dose curve; in most records, active means well fitted inhibition curve with a large enough effect; inconclusive means small, poorly fitted or top-dose-only effect; inactive means flat fitted curve, though single readings scatter.

The molecules below were run against Phosphatidylinositol 5-phosphate 4-kinase type-2 alpha (Homo sapiens) (UniProt P48426) (assay: qHTS for Inhibitors of PI5P4K: Confirmation in Primary Assay). Details: PI5P4Kalpha enzyme, ADP-Glo luminescence, 60 min; series mostly up to 76.9 µM; activity change, negative = inhibition: at the top concentration.
Chain of Phosphatidylinositol 5-phosphate 4-kinase type-2 alpha (Homo sapiens) (P48426 whole entry, looked up): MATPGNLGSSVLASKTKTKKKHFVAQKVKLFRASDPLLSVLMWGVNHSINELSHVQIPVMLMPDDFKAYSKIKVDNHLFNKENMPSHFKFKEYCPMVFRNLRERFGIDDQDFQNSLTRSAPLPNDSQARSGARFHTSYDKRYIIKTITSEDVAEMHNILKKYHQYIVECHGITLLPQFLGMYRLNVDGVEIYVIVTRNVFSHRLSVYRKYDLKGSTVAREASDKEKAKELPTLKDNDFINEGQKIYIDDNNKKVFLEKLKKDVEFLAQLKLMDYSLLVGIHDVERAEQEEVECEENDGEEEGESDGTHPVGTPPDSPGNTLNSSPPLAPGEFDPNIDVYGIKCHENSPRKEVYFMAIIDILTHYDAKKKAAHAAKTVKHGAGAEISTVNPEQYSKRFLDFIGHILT
How it was run: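 PI5P4Kα with PI5P substrate in 0.038 M HEPES pH 7.4, 0.28 mM EGTA, 0.1% CHAPS, 5% DMSO; reaction started with 5 µM ATP (final), 60 min at room temperature. ADP formed read by ADP-Glo luminescence end-point.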
Further: nearly all actives have a fitted effect of over 65% in size.
On the % scale 0 is the no-effect control and ±100 the full control effect; potency means the concentration at half of the fitted maximal effect.

SMILES | activity change, negative = inhibition [%] | Potency
COc1ccccc1NC(=O)CSc1sc2c(O)cc(=O)[nH]c2c1C#N | – | 10 µM (active)
COc1ccc(OC)c(NC(=O)CN(Cc2ccc(F)cc2)C2CCCCC2)c1 | -1.93 | –
O=C(NCc1ccc(F)cc1)C1CCN(c2cnccn2)CC1 | 4.11 | –
CN(Cc1ccccc1)C(=O)c1csc([C@H]2C[C@H](O)[C@@H](CO)O2)n1 | -0.235 | –
COc1ccc(Br)cc1C(=O)Nc1cccc(NC(=O)c2ccco2)c1 | -7.07 | –
COc1ccc(S(=O)(=O)Nc2ccc3c(c2)CCC3)cc1 | 4.59 | –
CC1(C)Cc2cccc(OCC(=O)NCCOc3ccccc3)c2O1 | -1.33 | –
O=C(c1ccco1)N1CCN(C(=O)c2ccc(-c3ccc([N+](=O)[O-])cc3)o2)CC1 | -22.3 | –
COc1ccccc1CNc1nc(Nc2cccc(-c3cnco3)c2)c2sccc2n1 | -16.8 | –
COc1ccc(-c2cc(C(F)F)n3ncc(C(=O)n4ccnc4C)c3n2)cc1 | -18.4 | –
CCOC(=O)Nc1ccc(NCc2ccc(F)cc2)nc1N | – | 31.6 µM (active)
Cc1csc(NC(=O)CSc2sc3c(O)cc(=O)[nH]c3c2C#N)n1 | – | 14.1 µM (active)
Cc1cc2nc(NC(=O)C3(C)CCN3C(=O)C(C)C)[nH]c2cc1C (configuration not stated) | -17.4 | –
NS(=O)(=O)c1ccc2c(c1)C1C=CCC1C(C1CC=CCC1)N2 (configuration not stated) | – | 28.2 µM (active)
N#Cc1c(SCC(=O)Nc2nc3ccccc3s2)sc2c(O)cc(=O)[nH]c12 | – | 6.31 µM (active)
COc1ccc2c([N+](=O)[O-])c(Cl)[nH]c2c1 | – | 10 µM (active)
CCOC(=O)C1(C)CCCN(C(=O)c2ccccc2C(F)(F)F)C1 (configuration not stated) | -4.14 | –
Cc1ccc(-c2csc(NC(=O)c3ccc(Br)cc3)c2C(=O)O)cc1 | – | 14.1 µM (active)
COc1ccc(CCNC(=O)C2CC(c3cccc(F)c3)=NO2)cc1 (configuration not stated) | -4.13 | –
N#Cc1c(SCC(=O)Nc2nc3ccc(Br)cc3s2)sc2c(O)cc(=O)[nH]c12 | – | 4.47 µM (active)
COCCNC(=O)C(c1ccc(Cl)cc1)N(Cc1ccco1)C(=O)CCC(=O)Nc1ccccn1 (configuration not stated) | 0.846 | –
O=S(=O)(Nc1nc(-c2ccccc2)cs1)c1cc(Cl)ccc1Cl | – | 28.2 µM (active)
Cc1cccc(C2Nc3ccccc3C(=O)N2c2ccc(F)cc2)n1 (configuration not stated) | 10.2 | –
Cc1cccc(C)c1NC(=O)C(c1ccc(C(F)(F)F)cc1)n1c(=O)c(-c2ccco2)nc2ccccc21 (configuration not stated) | -26.5 | –
Cc1nc(CS(=O)(=O)c2ccccc2)cc(N2CCOCC2)n1 | 1.26 | –
COc1ccccc1CNc1nc(NCc2cccc(OC)c2OC)c2sccc2n1 | -9.72 | –

SMILES | activity change, negative = inhibition [%] | Potency
O=C(O)C1CSC(c2coc3ccccc3c2=O)N1 (configuration not stated) | -14.7 | –
O=c1[nH]c2ccccc2n2c(-c3ccccc3)nnc12 | – | 5.01 µM (active)
O=S1(=O)CC(N2CCSCC2)CN1Cc1cn(Cc2ccc(F)cc2)nn1 (configuration not stated) | 0.289 | –
Cc1cc(NC(=O)CSc2sc3c(O)cc(=O)[nH]c3c2C#N)ccc1Br | – | 8.91 µM (active)
O=C(NCCc1ccccc1)C(c1cccs1)N(C(=O)c1csnn1)C1CC1 (configuration not stated) | -0.725 | –
Cc1cc(C)cc(NC(=O)Cn2nnc(C(=O)NCc3ccc(F)cc3)c2N)c1 | -0.223 | –
N#Cc1cc(-c2ccccc2)nn1-c1ccccc1 | – | 10 µM (active)
OCCNc1nc(Nc2ccc(Cl)c(Cl)c2)nc2ccccc12 | – | 31.6 µM (active)
COc1ccc(-c2cc(C(=O)Nc3ccccc3O)c3ccccc3n2)cc1 | -1.85 | –
CC(C)(C)c1ccc(NC(=O)C2=CC=CN3CCS(=O)(=O)N=C23)cc1 | 8.13 | –
c1coc(-c2ccc3nncn3c2)c1 | – | 15.8 µM (active)
O=C(Cc1ccc(Cl)cc1Cl)Nc1cccc(S(=O)(=O)Nc2ccccc2F)c1 | – | 3.98 µM (active)
Cc1ccc2c(CC(=O)OCC(=O)N(CC(C)C)c3c(N)n(Cc4ccccc4)c(=O)[nH]c3=O)coc2c1 | -22.2 | –
COc1cc(Br)cc(CNc2ccc(F)c([N+](=O)[O-])c2)c1O | 4.43 | –
O=C(NCc1cc([N+](=O)[O-])ccc1O)c1cccc(NS(=O)(=O)c2ccccc2)c1 | – | 14.1 µM (active)
O=c1c2ccccc2cnn1-c1nc2ccccc2[nH]1 | – | 25.1 µM (active)
COc1ccc(N2CC(O)=C(c3nc(-c4ccccc4)cs3)C2=N)cc1 | -4.17 | –
Cc1ccc(C)c(C2=NNC(=NCc3ccccc3)SC2)c1 | -10.7 | –
Cc1ccc(-c2cc3c(n2-c2ccc(C(=O)O)cc2)CCCC3=O)cc1 | – | 15.8 µM (active)
NS(=O)(=O)c1ccc(CCNC(=O)c2ccc3nccnc3c2)cc1 | – | 14.1 µM (active)
CCCNC(=O)CSc1nnc(-c2ccco2)n1C | -0.997 | –
CCCOc1ccc(CSc2ncn[nH]2)cc1 | 1.37 | –
CC(=O)Nc1ccc(NC(=S)Nc2ccc(Br)cc2)cc1 | 2.77 | –
CC(C)OC(=O)c1c(NS(=O)(=O)c2ccccc2)sc2c1CCCC2 | 1.37 | –
COc1cccc2c1C(=O)C[C@]1(CCCC[C@@H]1C)O2 | -0.193 | –
CCO[C@@H]1OC(C(=O)NCc2ccccc2)=C[C@H](C(C)(C)C)[C@H]1CCCO | 3.67 | –

SMILES | activity change, negative = inhibition [%] | Potency
CCC(c1nnnn1Cc1ccco1)N(CCc1ccccc1)Cc1cc2ccc(OC)cc2[nH]c1=O (configuration not stated) | 2.22 | –
CCCCn1c(=O)[nH]c(=O)c2c1nc(-c1ccc(-c3ccccc3Br)o1)n2CC | -29.7 | –
O=C(COC(=O)C1CCCCC1)Nc1ccccc1OC(F)F | 3.6 | –
COc1cc(NC2=Nc3cccc4cccc2c34)cc(OC)c1OC | -1.43 | –
Cc1cc(-c2nc3c4c5c(sc4[nH]c(=O)n3n2)CCC5)c(C)o1 | – | 15.8 µM (active)
O=C(NCc1ccccc1)C(c1ccccc1)n1c(=O)c(-c2ccco2)nc2ccccc21 (configuration not stated) | -24.1 | –
Cc1cccc(Nc2nc(NCc3ccco3)c3ccccc3n2)c1 | – | 35.5 µM (active)
O=C(Nc1ccc2nc(-c3ccco3)c(-c3ccco3)nc2c1)N1CCN(c2ccccn2)CC1 | – | 11.2 µM (active)
CCOc1ccc(S(=O)(=O)N2CCN(c3ccc(C)cc3C)CC2)cc1 | 11.9 | –
CC(CNC(=O)c1ccc(Br)o1)NC(=O)c1ccc(Br)o1 (configuration not stated) | -4.83 | –
Cc1ccc(-c2cc(C(=O)O)c3cc(Br)ccc3n2)o1 | – | 25.1 µM (active)
Cc1cccc(-n2c(SCC(N)=O)nc3c(c2=O)C2(CCCC2)Cc2ccccc2-3)c1 | 3.23 | –
c1ccc2c(OCCCCN3CCOCC3)cccc2c1 | -1.13 | –
O=C(CCS(=O)(=O)c1ccc(Br)cc1)NCc1ccc(F)cc1 | -6.2 | –
Cn1c(=O)oc2cc(S(=O)(=O)Nc3ccccc3)ccc21 | -5.26 | –
Cc1ccc(CNC(=O)CCS(=O)(=O)c2ccc(Cl)cc2)cc1 | 1.11 | –
COC(=O)CCC(=O)OC1(C)C(=O)C2=CN(CC3CC3)C(c3ccc(OC)cc3)=CC2=C(Br)C1=O (configuration not stated) | -26 | –
O=C(NC1CCCC1)C(c1ccncc1)N(C(=O)c1csnn1)c1ccccc1F (configuration not stated) | 2.88 | –
CCOc1ccc(Cl)cc1S(=O)(=O)n1cnc2ccccc21 | 11 | –
O=C(CCNS(=O)(=O)c1ccc(Br)s1)NCc1ccccc1Cl | 5.56 | –
N#Cc1c(SCC(=O)Nc2nncs2)sc2c(O)cc(=O)[nH]c12 | – | 8.91 µM (active)
COc1ccc(S(=O)(=O)N2CCCC(C(=O)Nc3cccnc3)C2)cc1Cl (configuration not stated) | -1.94 | –
O=C(Nc1cccc2cccnc12)c1csc(COCCO)n1 | -0.498 | –
COc1cccc2cc(C(C)N(CCCN3CCOCC3)C(=O)Nc3ccccc3)oc12 (configuration not stated) | 1.88 | –
CC(C)c1ccc(CNc2nc(NCC3CC3)nc3ccsc23)cc1 | -27.8 | –
O=C(c1ccc2nc(-c3ccco3)c(-c3ccco3)nc2c1)N1CCN(c2ncccn2)CC1 | – | 12.6 µM (active)

SMILES | activity change, negative = inhibition [%] | Potency
O=C(Cn1cnc2scc(-c3cccc([N+](=O)[O-])c3)c2c1=O)NCc1ccco1 | – | 11.2 µM (active)
CCCCC(=O)N(Cc1ccc2c(c1)OCO2)Cc1nc2ccccc2c(=O)[nH]1 | -1.7 | –
N#CC1=C2SCN(c3ccc(F)cc3)CN2C(=O)CC1c1cccc(F)c1 (configuration not stated) | – | 20 µM (active)
O=C1Nc2ccc(C(=O)c3ccco3)cc2/C1=C/c1cc(Cl)c(O)c(Cl)c1 | – | 0.207 µM (active)
CCn1c(SCc2nc3sc(C(=O)O)c(C)c3c(=O)[nH]2)nc2ccccc21 | – | 12.6 µM (active)
Cc1cccc(N=c2oc3cc(O)ccc3cc2C(N)=O)c1 | – | 14.1 µM (active)
O=C(COc1cccc2ccccc12)Nc1ccc(Cl)cc1C(=O)O | – | 25.1 µM (active)
CCN(CC)CCCCCC(=O)Nc1ccccc1C(=O)Nc1ccccc1 | 0.323 | –
Cc1cc(NC(=O)CCCn2cc([N+](=O)[O-])cn2)n(Cc2ccc(F)cc2)n1 | -0.367 | –
COc1ccccc1N(CC(=O)N1CCC(C(N)=O)CC1)S(=O)(=O)c1ccccc1 | -7.71 | –
O=C(O)C1Nc2c(Cl)cc(Cl)c(Cl)c2C2C=CCC12 (configuration not stated) | – | 8.91 µM (active)
c1ccc(-c2cc3nc(NCC4CC4)nc(NCC4CCCCC4)c3s2)cc1 | – | 20 µM (active)
CCc1cc(=O)oc2cc(C)c(CN3CCCCC3)c(O)c12 | -23.8 | –
O=C(NCc1ccco1)c1cc2ccc(O)cc2oc1=O | – | 14.1 µM (active)
Cc1ccc(C(c2cc(Cl)c3cccnc3c2O)N2CCN(C)CC2)cc1 (configuration not stated) | – | 15.8 µM (active)
Cc1cc(C)c2nc(-c3ccccn3)cc(C(=O)Nc3ccc(S(=O)(=O)Nc4onc(C)c4C)cc3)c2c1 | – | 8.91 µM (active)
COc1ccc(OC)c(NC(=O)COC(=O)c2cc3c(s2)CCC3)c1 | – | 12.6 µM (active)
COCCCNC(=O)c1ccc2c(=O)n(CC3CCCO3)c(=S)[nH]c2c1 (configuration not stated) | -8.52 | –
COc1cccc(NS(=O)(=O)c2ccc3c(c2)C2C=CCC2C(c2ccc(C(=O)O)cc2)N3)c1 (configuration not stated) | – | 31.6 µM (active)
O=C(Nc1ccc(S(=O)(=O)Nc2nccs2)cc1)c1nn(-c2ccc(F)cc2)ccc1=O | – | 15.8 µM (active)
COc1ccc(NC(=O)c2cc(-c3ccco3)nc3ccccc23)cc1S(=O)(=O)N1CCOCC1 | – | 6.31 µM (active)
O=C(Nc1nc(-c2ccco2)cs1)c1ccccc1 | -26.7 | –
Cc1ccc(S(=O)(=O)N2[C@@H](c3ccc(C(C)(C)C)cc3)C(C(=O)O)=CC[C@H]2c2ccc(C(C)C)cc2)cc1 | -29.1 | –
COc1ccc(C(=O)N2CCCC2(C)C(=O)O)cc1C(F)(F)F (configuration not stated) | -0.629 | –
